Data from PubChem BioAssay AID1851 (National Center for Advancing Translational Sciences (NCATS), 2009).
About 4,000 (25%) of roughly 16,000 compounds were called active. Another 26% or so got no clear call; they are omitted. Not all results are given here. Values without a mark were called inactive. The call rests on the fitted dose curve; in most records, active means well fitted curve in the direction sought with a large enough effect; inconclusive means small, poorly fitted or top-dose-only effect, or effect the other way; inactive means no such curve, though single readings can be large or run the other way.

Molecular target: Cytochrome P450 2C9 (Homo sapiens) (UniProt P11712)
Experiment: Cytochrome panel assay with activity outcomes
Details: recombinant CYP, pro-luciferin dealkylation, luminescence, p450-cyp2c9; series mostly up to 57.1 µM
On the % scale 0 is the no-effect control and ±100 the full control effect.

Chain of Cytochrome P450 2C9 (Homo sapiens) (P11712 whole entry, looked up): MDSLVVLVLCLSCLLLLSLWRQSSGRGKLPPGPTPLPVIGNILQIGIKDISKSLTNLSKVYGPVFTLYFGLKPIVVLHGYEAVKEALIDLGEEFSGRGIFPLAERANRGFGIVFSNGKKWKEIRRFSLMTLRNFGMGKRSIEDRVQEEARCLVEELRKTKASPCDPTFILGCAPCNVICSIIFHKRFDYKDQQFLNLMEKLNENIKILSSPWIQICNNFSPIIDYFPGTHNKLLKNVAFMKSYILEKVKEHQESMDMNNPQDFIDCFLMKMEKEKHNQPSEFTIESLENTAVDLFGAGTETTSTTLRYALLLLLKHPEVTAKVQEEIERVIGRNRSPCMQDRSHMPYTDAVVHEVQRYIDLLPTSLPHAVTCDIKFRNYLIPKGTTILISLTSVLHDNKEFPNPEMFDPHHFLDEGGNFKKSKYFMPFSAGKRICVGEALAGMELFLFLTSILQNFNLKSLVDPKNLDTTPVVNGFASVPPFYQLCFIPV

Row | Compound | AC50 | activity, negative = inhibition
1 | COC(=O)[C@@]1(Cc2ccccc2)[C@H]2c3cc(C(=O)N4CCCC4)n(Cc4ccccn4)c3C[C@H]2CN1C(=O)c1ccccc1 | 0.2 µM (active) | 
2 | COc1ccc(-n2c(-c3ccccc3)nc(=S)c3c2CCCC3)cc1 | inactive | 
3 | CN(C)c1ncnc2ccc(-c3ccccc3C#N)cc12 |  | -7.24% [at 2.29 µM]
4 | CCN(CC)CCNC(=O)c1cc(Br)c(N)cc1OC |  | 9.64% [at 25.6 µM]
5 | COC(=O)N1CCC2(CCCN(C(=O)Nc3cccc(F)c3)C2)CC1 | inactive | 
6 | CCCCN(CC)C(=O)Cc1ccccc1OC | inactive | 
7 | CN(C)CN1CSC(=S)N(CN(C)C)C1 | 3.16 µM (active) | 
8 | COc1ccc(-c2nc3c([nH]2)c(=O)n(C)c(=O)n3C)c(OC)c1 | inactive | 
9 | Cc1nnc(-c2cccc(Br)c2)c2cn(-c3ccccc3Cl)nc12 | 2.82 µM (active) | 
10 | O=C(CN1CCN(c2ncccn2)CC1)NCCC1=CCCCC1 | 3.55 µM (active) | 
11 | CC(C)[C@@H]1[C@H]2CC[C@H](C2)[C@H]1N | inactive | 
12 | C=C[C@@]1(C)CC(=O)[C@@]2(O)[C@@]3(C)[C@@H](O)CCC(C)(C)[C@@H]3[C@H](O)[C@H](OC(C)=O)[C@@]2(C)O1 | inactive | 
13 | CN(C)C(=O)c1ccc(-c2cncnc2NCc2cccnc2)cc1 |  | 8.29% [at 2.29 µM]
14 | COC(=O)c1[nH]c2ccc(Br)cc2c1NC(=O)CN1CCN(C2CCCCC2)CC1 | inactive | 
15 | CC(=O)NC1=NN(c2ccccc2)C(=O)C1 | inactive | 
16 | Nc1nc(Nc2ccccc2)nc2c1ncn2[C@@H]1O[C@@H](CO)[C@H](O)[C@H]1O | 0.794 µM (active) | 
17 | CCOC(=O)c1[nH]c2ccc(OC)cc2c1NC(=O)c1ccc2c(c1)OCO2 | 14.1 µM (active) | 
18 | Nc1ncnc2c1ncn2[C@@H]1O[C@@H](C(=O)NC2CC2)[C@H](O)[C@@H]1O | inactive | 
19 | COC(=O)Nc1nc2ccc(SC(C)C)cc2[nH]1 | inactive | 
20 | CCc1ncc(CO)n1Cc1cccc2ccccc12 |  | -1.15% [at 11.4 µM]
21 | O=C(NNC(=O)C1CCCCC1)c1cnccn1 | inactive | 
22 | CN(C)c1nc(N)c(C(=O)N=C(N)N)nc1Cl | inactive | 
23 | NCC[C@H](O)C(=O)N[C@H]1C[C@@H](N)[C@@H](O[C@H]2O[C@@H](CN)[C@@H](O)[C@@H](O)[C@@H]2O)[C@@H](O)[C@@H]1O[C@H]1O[C@@H](CO)[C@@H](O)[C@@H](N)[C@@H]1O | inactive | 
24 | CCCNC(=O)OC[C@@H]1O[C@H](CCO/N=C\c2ccc(C(=O)N3[C@H](c4ccc(C)cc4)[C@@H](C)CC[C@H]3C(=O)OC)cc2)C=C[C@@H]1Oc1ccc(OC)cc1 | 3.98 µM (active) | 

Row | Compound | AC50 | activity, negative = inhibition
25 | CN(C)CCCNc1ncnc2nc[nH]c12 |  | 3.87% [at 11.4 µM]
26 | O=C(N/N=C/c1ccc(Cl)cc1Cl)Nc1ccccc1 | inactive | 
27 | COCCCNC(=O)c1c(N)n(/N=C/c2ccccn2)c2nc3ccccc3nc12 | 5.62 µM (active) | 
28 | C#CCCCO/N=C1/C[C@@H](O)[C@@H](O)[C@@H]2[C@@H]3C(=O)N(Cc4ccccc4)C(=O)[C@H]3CC[C@@H]12 |  | -2.53% [at 11.4 µM]
29 | Cc1cnc(CNc2cc(-c3cccnc3)ncn2)cn1 |  | 6.31% [at 2.29 µM]
30 | COc1ccc(N2CC(C(=O)OCC(=O)c3cccc(OC)c3)CC2=O)cc1 (stereo not given) | 17.8 µM (active) | 
31 | CN(C)c1ncc2nc(-c3ccc(Cl)cc3)c(=O)n(Cc3cccs3)c2n1 | inactive | 
32 | O=C1C(=O)c2ccccc2C(O)=C1C(CCc1ccccc1)C1=C(O)c2ccccc2C(=O)C1=O | 3.16 µM (active) | 
33 | c1ccc(CCc2nc(-c3ccccc3)no2)cc1 | inactive | 
34 | CCCN[C@@H](C)C(=O)Nc1c(C)csc1C(=O)OC | inactive | 
35 | CCN(c1ccccc1)c1cc(NC)[n+](C)c(C)n1 | inactive | 
36 | C=CCNC(=O)c1onc(CSc2ccc(F)cc2)c1C(=O)O | 8.91 µM (active) | 
37 | CC(C)(C)N1C(=O)[C@@H]2[C@H]3C(=CC[C@H]2C1=O)C(=O)[C@H]1O[C@H]1[C@H]3O |  | 4.81% [at 11.4 µM]
38 | COCC(=O)N1CCC2(CCCN(c3cccc(-c4ccccc4)c3)C2)CC1 | 25.1 µM (active) | 
39 | CC(=O)OCC1=C(C(=O)O)N2C(=O)[C@@H](NC(=O)Cc3cccs3)[C@@H]2SC1 | inactive | 
40 | Cc1ccc(NC(=O)c2sccc2SCc2cccc(C(F)(F)F)c2)cc1 | 2.51 µM (active) | 
41 | COC(=O)N1CCC2(CC1)CCN(c1cccc(-c3ccccc3)c1)CC2 | inactive | 
42 | CCCCC[C@H](CC(=O)NO)C(=O)N[C@@H](C(=O)N1CCC[C@H]1CO)C(C)C | inactive | 
43 | CC1CCC(=NNC(=O)Cc2ccccc2)CC1 (stereo not given) | inactive | 
44 | N#C/C(=C\Nc1ccccn1)C(=O)C1CC1 |  | 2.34% [at 11.4 µM]
45 | COc1ccc(Nc2ncc3c(n2)CC(c2ccc(C)cc2)CC3=O)cc1 (stereo not given) | 5.01 µM (active) | 
46 | COc1ccc(C(=O)Nc2ccc(OCC(F)(F)C(F)F)c(C(F)(F)F)c2)cc1OC | 7.94 µM (active) | 
47 | Nc1[nH]c(=O)nc2c1ncn2[C@H]1O[C@@H](CO)[C@@H](O)[C@@H]1O |  | -0.314% [at 11.4 µM]
48 | COc1c2occc2c(OC)c2c(=O)cc(C)oc12 | inactive | 

Row | Compound | AC50 | activity, negative = inhibition
49 | CO/N=C(\C(=O)N[C@@H]1C(=O)N2C(C(=O)O)=C(COC(N)=O)CS[C@@H]12)c1ccco1 | inactive | 
50 | CN1CCN(CC(=O)N2c3ccccc3C(=O)Nc3cccnc32)CC1 | inactive | 
51 | CC(=O)Nc1ccc(NC2=Nc3ccccc3N3C2=Nc2c(c(C)nn2-c2ccccc2)C3c2ccccc2)cc1 (stereo not given) | 1.78 µM (active) | 
52 | Nc1nc(-c2cccs2)cs1 | inactive | 
53 | CN1CCN(c2ncnc3ccc(-c4ccc5c(c4)OCO5)cc23)CC1 |  | 14.7% [at 2.29 µM]
54 | Cc1cc(C(=O)CSc2nnc(N)s2)c(C)n1CCc1ccc(F)cc1 | 1.12 µM (active) | 
55 | CC(C)n1nnnc1SCC(=O)NCCc1ccccc1 | 15.8 µM (active) | 
56 | c1cnc(N2CCN(Cc3ccc4c(c3)OCO4)CC2)nc1 | inactive | 
57 | C=CCN=C1CC(C)(C)CC(=O)/C1=C(\O)c1ccccc1 | inactive | 
58 | COc1ccc2nc(NC(=O)CSc3nnc(C)s3)sc2c1 | inactive | 
59 | COc1ccc2c(c1)c(CC(=O)O)c(C)n2C(=O)c1ccccc1 | 10 µM (active) | 
60 | Cc1ccccc1NS(=O)(=O)c1ccc2[nH]cc(C(=O)NCCCN3CCOCC3)c(=O)c2c1 | 12.6 µM (active) | 
61 | O=C(O)CSc1cc(C(F)(F)F)nc(-c2ccccn2)n1 | inactive | 
62 | C[C@@]12CCC(=O)C=C1CC[C@H]1[C@H]3CC[C@](O)(C(=O)CO)[C@]3(C)CC(=O)[C@@H]12 | inactive | 
63 | Cc1cccc(NS(=O)(=O)c2c(C)n[nH]c2C)c1 | 17.8 µM (active) | 
64 | CCn1c(SCC(=O)Nc2ccccc2C(=O)OC)nnc1-c1ccc(N)cc1 | 22.4 µM (active) | 
65 | Cc1ccc(NC(=O)C2CCN(S(C)(=O)=O)CC2)cc1 | inactive | 
66 | N#Cc1cccc(NC(=O)N2CC[C@@]3(CCCN(C(=O)c4ccncc4)C3)C2)c1 | inactive | 
67 | O=C(Cc1ccccc1)NC1CCN(S(=O)(=O)c2ccc(C(=O)O)cc2)CC1 | inactive | 
68 | Cc1ccc(-n2c(-c3ccc(Br)cc3)c[n+]3c2CCc2ccc4cccnc4c2-3)cc1 | inactive | 
69 | CON/C=C(\C=Nc1ccccc1)c1ncc(C(F)(F)F)cc1Cl | 7.94 µM (active) | 
70 | CN(C)CCCO[C@H]1[C@H]([C@H](O)CO)O[C@H]2OC(C)(C)O[C@@H]21 | inactive | 
71 | Cc1ccc(-c2nc(-c3nccc4ccccc34)oc2-c2ccccc2)cc1 |  | -0.601% [at 11.4 µM]
72 | C=CCn1c(SCc2ccc(C(=O)Nc3ccccc3)cc2)nnc1-c1ccccc1 | 3.98 µM (active) | 

Row | Compound | AC50 | activity, negative = inhibition
73 | COc1ccc(C(=O)N2CCC3(CCN(Cc4cc(C(F)(F)F)cc(C(F)(F)F)c4)CC3)CC2)cc1 | inactive | 
74 | C/C(CCN1CCc2nc(-c3ccccc3)c(-c3ccccc3)cc2C1)=N\O[C@@H](C)c1cn([C@@H]2COC[C@@H]2O)nn1 |  | -10.5% [at 11.4 µM]
75 | Cc1nc2cnc(Oc3cccc(Cl)c3)nc2n(C2CC2)c1=O | 12.6 µM (active) | 
76 | Cn1sc(NC(=O)c2ccccc2)nc1=O | 14.1 µM (active) | 
77 | O=P(O)(CCP(=O)(O)c1ccccc1)c1ccccc1 |  | 2.87% [at 11.4 µM]
78 | COc1ccc(CCNC(=O)COc2ccc(S(=O)(=O)NC3CCCCC3)cc2Cl)cc1 | 2.51 µM (active) | 
79 | Cn1cccc1C(=O)N1CCC2(CCCN(c3cccc(-c4ccccc4)c3)C2)CC1 | 3.98 µM (active) | 
80 | CCn1c2ccc(Cl)cc2c2nc3ccccc3nc21 | 10 µM (active) | 
81 | O=[N+]([O-])c1ccc2c(N=Nc3ccc4ccccc4c3O)c(O)cc(S(=O)(=O)O)c2c1 | 3.16 µM (active) | 
82 | FC(F)(F)c1nc(-c2ccncc2)ncc1-c1nnnn1-c1ccccc1 | 2.82 µM (active) | 
83 | CSC1=N/C(=C\c2ccc(C)cc2)C(=O)S1 | 22.4 µM (active) | 
84 | COC(=O)N1CCC2(CCN(Cc3ccccc3OC)CC2)CC1 | inactive | 
85 | COc1ccc2nc(SCC(=O)Nc3ccc4c(c3)OCCO4)[nH]c2c1 | 2.24 µM (active) | 
86 | CCCCOc1ccc(CNn2c(C)nc3ccccc3c2=O)cc1 | 4.47 µM (active) | 
87 | Nc1nc(-c2ccc3ccccc3c2)cc(-c2cc(-c3ccc4ccccc4c3)nc(N)n2)n1 |  | 8.18% [at 11.4 µM]
88 | O=C(c1ccncc1)N1CCC2(CC1)CCN(c1ncccn1)CC2 | 15.8 µM (active) | 
89 | c1ccc(-n2ncc3c(NCCCN4CCOCC4)ncnc32)cc1 | inactive | 
90 | CN=C1N[C@H](c2ccccc2)N(c2ccccc2)S1 | inactive | 
91 | Oc1cc2c(c(Cl)c1O)CCNC[C@H]2c1ccccc1 | inactive | 
92 | Cc1ccc(Nc2nc(-c3sc(NC(=O)c4cccc(Cl)c4)nc3C)cs2)cc1 | inactive | 
93 | COc1ccc([N+](=O)[O-])cc1N(CC(O)CN(CC(C)C)CC(C)C)S(=O)(=O)c1ccccc1 (stereo not given) | 12.6 µM (active) | 
94 | CC1(C)Cc2ccccc2C(N/N=C/c2cccc(F)c2)=N1 | 14.1 µM (active) | 
95 | N=C(N)SCCc1ccc(OCc2ccc([N+](=O)[O-])cc2)cc1 | inactive | 
